The values below come from PubChem BioAssay AID431 (Sanford-Burnham Center for Chemical Genomics, 2006).

Screen size: about 63,000 compounds; about 1,100 (1.7%) were called active. This is one part of a sample in which actives are shown more often than they occur. Potency and affinity values are given separately. Unmarked numbers belong to inactive results.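 How the source made its calls: active means compounds whose percent cytotoxicity in the single-dose primary screen, scaled between solvent and toxic-drug controls, exceeds 50; inactive means the rest.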

A short description of this assay: cytotoxicity in KRAS-transformed pancreatic duct cells, primary screen, cell-based, fluorescence, HTS (AID 431).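 Further: 0% = DMSO solvent wells and 100% = doxorubicin-treated wells.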 The conditions noted are these: HPDE-C7K KRASV12 cells, Alamar Blue viability, 48 h; at 10 µM; stronger effect = higher value. Background: The colour change of resazurin is a common sign of viable cells or microbes.
With `CC1(C)Cc2ccccc2-c2nc(NCCCO)n(-c3ccccc3)c(=O)c21`, the cytotoxicity was 12.6%. The result for `COc1ccc(-n2c3c(cc(C(=O)Nc4ccc5c(c4)C(=O)NC5=O)c2=O)C(=O)CCC3)cc1` reads 61.2% (active); that for `Cc1cc(N2C3CCC2CC(O)(c2ccc(F)cc2)C3)nc(-c2ccccc2)n1` (stereo not given), 76.5% (active). For `CCCCCC1CC(CC(=O)O)C(=O)O1` (stereo not given) the value was -13.6%; for `Nc1ncn(C(=O)c2ccco2)n1`, 4.4%. The result for `CCOc1ccccc1Oc1ccc(C(F)(F)F)cn1` reads -8.8%; that for `Cc1oc(-c2cccc(Cl)c2)nc1CN1CCC(C(=O)NCC2CCCO2)CC1` (stereo not given), 21.4%.

On to `COc1ccc(-n2nnnc2SCC(=O)NCCc2ccc(OC)c(OC)c2)cc1`, for which the cytotoxicity is -3.9%. For `Cc1ccccc1OCC(O)Cn1c(N2CCN(c3ccccc3)CC2)nc2c1c(=O)[nH]c(=O)n2C` (stereo not given) the value was 78.8% (active); for `Cc1ccc2c(c1)N(CCC(=O)NCc1ccc3c(c1)OCO3)C(=O)CO2`, -4.5%.

On to `CS(=O)(=O)N(CC(=O)N1CCC(C(N)=O)CC1)c1ccc(Oc2ccccc2)cc1`, for which the cytotoxicity is 4.5%. For `CC(C)CN(CC(C)C)S(=O)(=O)N1CCC(C(=O)NCCN2CCOCC2)CC1` the value was -24.9%. The result for `CCCCn1c(NC(=O)c2ccccc2Cl)c(C#N)c2nc3ccccc3nc21` reads 35.8%. With `CCc1c(C)nc2ncnn2c1NCCc1ccc(OC)c(OC)c1`, the cytotoxicity was -12.5%. For `Cc1oc(-c2cccc(Cl)c2)nc1CN1CCC(C(=O)N2CCN(c3ccccn3)CC2)CC1` the value was 6.5%; for `CCOC(=O)Cc1c(C)c2ccc(N(CC)CC)cc2oc1=O`, -21.9%; for `N#Cc1nc(-c2ccc(F)cc2)oc1NCc1ccccc1`, -1.5%. For `Oc1ccc2cccnc2c1`, the cytotoxicity was 4.8%. The result for `CN(CC(=O)N1CCc2ccccc21)S(=O)(=O)c1ccc(Cl)cc1` reads 1.1%; that for `COc1cccc(-c2nnn(CC(=O)NC3CCCC3)n2)c1OC`, 3.1%. On to `Cc1cn([C@H]2C[C@H](N=[N+]=[N-])[C@@H](CO)O2)c(=O)[nH]c1=O`, for which the cytotoxicity is -5.9%. As to `O=C(Nc1nc2c(s1)CCc1ccccc1-2)c1ccco1`, the cytotoxicity is 5.1%.

Regarding `COCCCNC(=O)CS(=O)(=O)Cc1nc(-c2ccccc2C)oc1C`, the cytotoxicity is -5.9%. The result for `CCOC(=O)CSC1=C(C#N)C(=O)NC(c2ccc(OC)c(OC)c2)S1` (stereo not given) reads 70.5% (active).

For `CC(=O)Nc1ccc(S(=O)(=O)N2CCN(c3cc(C)nc4ccccc34)CC2)cc1`, the cytotoxicity was -3.8%.

In the case of `O=C(O)c1[nH]c2ccc(Cl)cc2c1CC(=O)N1CCN(C(=O)c2ccco2)CC1`, the cytotoxicity is 3.2%. For `COc1cc2c(=O)n(Cc3ccccc3)c(=O)n(CC(=O)NCc3ccco3)c2cc1OC` the value was 5.4%; for `Cc1cc(-n2c(=O)c(C#N)cc3c(=O)n4ccccc4nc32)no1`, -4.7%; for `COc1ccc(-c2nnn(CC(=O)c3ccc4c(c3)OCCO4)n2)cc1OC`, 0.3%.

For `Cc1oc(C)c2c(=O)ccc3c(c12)OC(N)=C(C#N)C3c1ccccc1` (stereo not given), the cytotoxicity is -7.8%. The result for `COc1cccc(OC)c1-c1nn2c(-c3cc(-c4ccccc4)n[nH]3)nnc2s1` reads 58.4% (active); that for `CCC(c1nnnn1Cc1ccco1)N(CCc1ccccc1)Cc1cc2ccc(OC)cc2[nH]c1=O` (stereo not given), 50.4% (active); that for `CCOc1ccc(N2CC(=O)SC2=S)cc1`, -11.8%.

Consider `Cc1cc(N2CCN(C(=O)c3ccco3)CC2)n2nc(C)c(-c3ccc(Cl)cc3)c2n1`, for which the cytotoxicity was 12.8%.

Turning to `O=C(CCCn1c(=S)[nH]c2ccccc2c1=O)NCc1ccco1`, the cytotoxicity is -11%. The result for `Cc1oc(-c2cccc(Cl)c2)nc1CN1CCC(C(=O)N2CCN(c3ccccc3F)CC2)CC1` reads 62% (active); that for `O=C(CN(C(=O)Cn1nnc(-c2cccs2)n1)c1cnc2ccccc2c1)NCC1CCCO1` (stereo not given), -3.6%. The result for `CCCCNC(=O)c1c(N)n(/N=C/c2cccnc2)c2nc3ccccc3nc12` reads 12.3%; that for `O=C(c1cnccn1)N1CCc2ccccc21`, -21%; that for `COc1ccc(CCNC(=O)CCn2c(=O)oc3ccccc32)cc1`, -9.7%. For `O=C(COc1ccc2c(c1)OCO2)Nc1ccc2c(c1)oc1ccccc12` the value was 2.3%.

Turning to `O=c1oc2ccc3ccccc3c2cc1-c1nnc(-c2ccccc2)o1`, the cytotoxicity was -4.9%.

Regarding `CC1(C)Cc2c(C#N)c(N3CCOCC3)nc(Cc3ccccc3)c2CO1`, the cytotoxicity is 40%. `Cc1cccn2c(=O)c3cc(C(=O)N4CCN(c5ccccc5)CC4)n(C)c3nc12`: the cytotoxicity is -5.9%. For `Cc1c(C(=O)OCC(C)C)[nH]c2c1C(=O)CC(c1ccco1)C2` (stereo not given), the cytotoxicity is 66.2% (active). For `Nc1c(C(=O)N2CCCCC2)sc(=S)n1-c1ccccc1`, the cytotoxicity was -4.9%.

As to `Cc1ccc(C2C(C#N)=C(N)Oc3nc(-c4ccccc4)[nH]c32)o1` (stereo not given), the cytotoxicity was 0.6%. `O=C(CN1C(=O)COc2ccccc21)N(Cc1cccnc1)Cc1cccc(F)c1`: the cytotoxicity is -1.8%. For `O=C(O)c1cccc(S(=O)(=O)N2CCCC2)c1` the value was -8.3%. As to `O=c1cc(-c2ccccc2)[nH]c2ccccc12`, the cytotoxicity was 46.8%. Regarding `c1ccc2c(c1)C(=NCC1CCCO1)NC2=NCC1CCCO1` (stereo not given), the cytotoxicity was 8.3%.

Turning to `Cn1c(SCC(=O)Nc2ccc3c(c2)OCCO3)nnc1-c1ccco1`, the cytotoxicity was 10.1%.

Consider `CCOc1ccc(-c2nnn(CC(=O)Nc3cc(OC)ccc3OC)n2)cc1OCC`, for which the cytotoxicity is 70.6% (active).

For the molecule `Cc1cc(Cl)ccc1OC(C)C(=O)Nc1ccccc1N1CCOCC1` (stereo not given), the cytotoxicity was -12.8%. For `CC(C)c1nnc(NC(=O)CCS(=O)(=O)c2nc(-c3cccs3)cc(C(F)(F)F)n2)s1`, the cytotoxicity was 43.6%. Take `CCCNC(=O)c1ccccc1NS(=O)(=O)c1ccc2c(c1)OCCO2`: the cytotoxicity is 28.6%.

Consider `Cc1ccc(C(=O)CC(C(=O)O)n2ccc(C)n2)cc1` (stereo not given), for which the cytotoxicity was 4.5%. As to `O=C(Nc1cc(Cl)ccc1O)c1cc2n(n1)C(C(F)(F)F)CC(c1ccc3c(c1)OCO3)N2` (stereo not given), the cytotoxicity is -19.1%. As to `O=C(NC1CCCCC1)N1CCCCCCC1`, the cytotoxicity was -4.9%. For `O=C(Nc1ccc2c(c1)OCO2)c1ccc(Br)c(S(=O)(=O)N2CCCC2)c1`, the cytotoxicity is 14.5%. The result for `Cc1onc(-c2ccccc2Cl)c1C(=O)NCc1ccc(S(N)(=O)=O)cc1` reads -0.7%; that for `O=C(Nc1ccc(Cl)cn1)c1cc2ccccc2o1`, -4.1%; that for `O=C(CSc1ncn(-c2ccccc2)n1)Nc1nc2ccccc2s1`, -3.6%.

As for `COc1ccc(-c2nc3c(c(SCC(=O)N4CCOCC4)n2)COC(C)(C)C3)cc1`, the cytotoxicity was 52.7% (active). `COC(=O)c1c(NC(C)=O)sc2c1CCCC2`: the cytotoxicity was 3.4%. Regarding `CC(Oc1ccc(Cl)cc1Cl)c1nc(-c2ccc(NC(=O)c3cccnc3)cc2)no1` (stereo not given), the cytotoxicity is 59.3% (active). For the molecule `CCSc1nc2c(c(=O)[nH]c(=O)n2C)n1CC(O)COc1ccccc1C` (stereo not given), the cytotoxicity is -11.9%. The result for `COC(=O)c1sc(NC(=O)c2ccco2)nc1C` reads -3.1%; that for `CC(=O)C1=C(C)NC(C)=C(C(C)=O)C1c1ccc(-c2ccccc2Cl)o1`, -13%; that for `C=CCNc1nc(-c2cccc(OC)c2O)nc2ccccc12`, -8.3%. For `COc1cc(C2CC(=O)c3cnc(N4CCN(Cc5ccccc5)CC4)nc3C2)cc(OC)c1OC` (stereo not given) the value was 50.1% (active); for `CCc1c(C)nc2cc(-c3ccc(OC)c(OC)c3)nn2c1N1CCCC1`, 19.1%; for `Cc1cccc(OCC(=O)OCC(=O)c2c(N)n(C)c(=O)n(C)c2=O)c1`, 3%.

Take `COCCOC(=O)c1[nH]c2c(c1C)C(=O)C(C(=O)OC)C(C)C2` (stereo not given): the cytotoxicity is 0%.

In the case of `Oc1ccccc1-c1cc(-c2ccc3c(c2)OCCO3)n[nH]1`, the cytotoxicity is 16.4%. In the case of `CCOC(=O)CC(=O)CSc1nc(N)c(C#N)c(-c2ccc(F)cc2)c1C#N`, the cytotoxicity is 16.5%. As to `CCSc1nnc(NC(=O)NC(CC)(C(F)(F)F)C(F)(F)F)s1`, the cytotoxicity was 19.4%. For `Cn1c(=O)n(C)c2cc(NC(=O)CSc3nnc(-c4ccccc4O)n3-c3ccccc3)ccc21` the value was 12.8%; for `Cc1ccc2c(COn3nnc4ccc(S(=O)(=O)N(C)C)cc43)cc(=O)oc2c1C`, 2.9%.

Regarding `O=C(Nc1ccc2oc(=O)ccc2c1)c1cccnc1`, the cytotoxicity is 7.9%. The result for `O=C(c1cc(-c2cccs2)on1)N1CCN(c2ccccc2)CC1` reads 50.8% (active). For `COc1ccc(Cc2nc(-c3ccc(NC(=O)c4cccnc4)cc3)no2)cc1` the value was 33.9%. Regarding `NC(=O)c1ccccc1NC(=O)CCc1ccccc1`, the cytotoxicity is 3.2%. The result for `COc1ccc(-c2nnc(-c3cccs3)o2)cc1OC` reads 7.2%; that for `CCN1C(=O)c2cccc3c(NC(=O)c4ccc(S(=O)(=O)N(C)C)cc4)ccc1c23`, 0%; that for `CC(NS(=O)(=O)c1ccc(F)cc1)C(c1cccs1)N1CCN(C)CC1` (stereo not given), -12.3%. `COc1cccc(N2CCN(Cc3nc4ccccc4c(=O)[nH]3)CC2)c1`: the cytotoxicity was 4.2%.

Regarding `Cc1ccc(N2CCN(c3ccc(C)cc3)C2c2ccncc2)cc1`, the cytotoxicity is -25.3%.

As for `Oc1ccccc1C1Nc2cccc3cccc(c23)N1`, the cytotoxicity is -2.4%. In the case of `COCCn1c(SCC(=O)Nc2ncc(C)s2)nc2sc3c(c2c1=O)CCC3`, the cytotoxicity was 14.3%. `CCOc1ccc(N2CC(C(=O)Nc3ccc(F)cc3F)CC2=O)cc1` (stereo not given): the cytotoxicity is -19.6%. Regarding `Cc1nnc2n(Cc3ccccc3)c(=O)c3c4c(sc3n12)CN(Cc1ccccc1)CC4`, the cytotoxicity was 1.6%.

For the molecule `O=C(CSc1nc(-c2ccco2)cc(C(F)(F)F)n1)Nc1cccnc1`, the cytotoxicity is -0.8%. For `COc1cc(O)c(NC(C)=O)c2nonc12` the value was 1.5%. For `c1ccc2c(c1)oc1c(N3CCN(Cc4ccc5c(c4)OCO5)CC3)ncnc12`, the cytotoxicity was 10.1%.

On to `C=CCNc1nc(NCc2ccccc2)c(C#N)c2c1CN(C)CC2`, for which the cytotoxicity was 19.2%. For `COn1cnnc1-c1ccccc1` the value was -14.1%; for `O=C1CC(C(F)(F)C(F)(F)C(F)(F)C(F)F)=Nc2ccccc2N1`, -3.2%.

In the case of `COC(=O)c1ccc(/C(O)=C(\C#N)c2nc3ccccc3s2)cc1`, the cytotoxicity is 52.1% (active). `CC(C)(C)c1cc(CN2CCN(CCO)CC2)cc(C(C)(C)C)c1O`: the cytotoxicity is -4.4%.
